Source: PubChem
hERG WT inh = blocks the wildtype human KCNH2 potassium channel; Q12809; U2OS, BacMam KCNH2, thallium flux FluxOr; active compounds read low; activity change, % at 1.84 µM; 0.37% of 340,000 active;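 active = maximum activity change below -70%; inconclusive = maximum activity change between -70% and -50%; inactive = maximum activity change above -50%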
Target sequence (Q12809 whole entry, looked up): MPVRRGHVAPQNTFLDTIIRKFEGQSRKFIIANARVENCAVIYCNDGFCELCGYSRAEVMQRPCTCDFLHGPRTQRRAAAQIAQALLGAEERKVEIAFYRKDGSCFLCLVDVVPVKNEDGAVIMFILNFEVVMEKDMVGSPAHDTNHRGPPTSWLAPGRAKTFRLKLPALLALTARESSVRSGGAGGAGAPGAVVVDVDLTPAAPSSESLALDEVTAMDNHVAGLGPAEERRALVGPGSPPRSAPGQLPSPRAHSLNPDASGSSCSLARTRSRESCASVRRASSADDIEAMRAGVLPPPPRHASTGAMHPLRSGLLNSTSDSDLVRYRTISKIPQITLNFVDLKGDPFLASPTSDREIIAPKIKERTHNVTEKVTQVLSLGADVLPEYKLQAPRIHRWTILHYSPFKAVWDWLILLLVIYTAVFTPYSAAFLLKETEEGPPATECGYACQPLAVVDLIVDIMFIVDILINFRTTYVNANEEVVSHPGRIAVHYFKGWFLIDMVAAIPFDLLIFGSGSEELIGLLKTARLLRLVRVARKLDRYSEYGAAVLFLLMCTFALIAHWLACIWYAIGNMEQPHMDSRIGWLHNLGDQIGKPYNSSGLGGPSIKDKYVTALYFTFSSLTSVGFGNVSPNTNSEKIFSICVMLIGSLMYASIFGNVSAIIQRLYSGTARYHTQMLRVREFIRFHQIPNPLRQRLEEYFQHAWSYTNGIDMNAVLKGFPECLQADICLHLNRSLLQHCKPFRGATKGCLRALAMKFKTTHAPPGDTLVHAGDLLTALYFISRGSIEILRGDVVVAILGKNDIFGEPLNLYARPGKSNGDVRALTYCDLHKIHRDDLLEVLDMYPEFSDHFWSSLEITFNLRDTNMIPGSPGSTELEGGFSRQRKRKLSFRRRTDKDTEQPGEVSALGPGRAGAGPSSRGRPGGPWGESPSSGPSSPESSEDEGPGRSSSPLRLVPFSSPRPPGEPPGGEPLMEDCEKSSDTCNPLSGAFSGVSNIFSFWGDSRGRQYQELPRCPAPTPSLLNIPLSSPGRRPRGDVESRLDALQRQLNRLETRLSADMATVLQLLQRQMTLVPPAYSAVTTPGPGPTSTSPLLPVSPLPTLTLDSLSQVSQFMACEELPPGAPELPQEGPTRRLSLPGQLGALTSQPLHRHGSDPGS
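U2OS cells transduced with wild-type KCNH2 virus are loaded with FluxOr dye for 45 min, and thallium flux is measured in kinetic reads before and after stimulation buffer. Rate constants are normalized to DMSO controls.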
KCNH2 3.1 inh = inhibitors of human KCNH2 3.1 potassium channel isoform; U2OS KCNH2 3.1, thallium flux FluxOr; active compounds read low; activity change, % (tested at about 1.8 µM); 0.95% of 340,000 active;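 active = maximum activity change below -70%; inconclusive = maximum activity change from -70% to -50%; inactive = maximum activity change above -50%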;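 note: thallium influx rate constant from kinetic fluorescence after stimulation buffer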
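We transduce U2OS cells with the mutant 3.1 virus, culture them overnight, load FluxOr with Red40 quencher for 45 min, then add stimulation buffer and read kinetically for 2 min to derive a normalized rate constant.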
KinaseGlo FLuc = Kinase-Glo luciferase inhibition (counter-screen) | Q27757 | Kinase-Glo luciferase, ATP luminescence, 8 min | Potency, µM (doses to about 38.3 µM), without a hit: top-dose activity change, negative = inhibition, actives largely listed as inhibitors | 0.28% of 200,000 active | AID 1379; active = well fitted inhibition curve with a large enough effect; inconclusive = small, poorly fitted or top-dose-only effect; note: potency is the fitted concentration of half-maximal effect; nearly all actives have a fitted effect of over 60% in size
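Kinase-Glo luciferase light output from ATP and luciferin was measured with 10 uM ATP, within the enzyme's linear range. Buffer: 50 mM imidazole pH 7.2, 50 mM KCl, 7 mM MgCl2, 0.01% Tween 20, 0.05% BSA; luminescence read after 8 min at ambient temperature.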
Starred values were filed as active, the others as inactive; u = inconclusive; x = no result shown. This is a sample that favours compounds with a hit; in the whole collection about 1.2% have one here. % is set by controls: 0 for no effect and ±100 for the full control effect.

SMILES	hERG WT inh	KCNH2 3.1 inh	KinaseGlo FLuc
O=C(NNS(=O)(=O)c1ccc([N+](=O)[O-])cc1)C(=O)Nc1cccc(C(=O)O)c1	-111.9*	14.5	x
CC[C@]12c3[nH]c4cc(-c5ccco5)ccc4c3CCN1C(=O)[C@@H](CC(=O)NCCCn1ccnc1)C[C@@H]2C(=O)N1CCN(C(=O)c2ccco2)CC1	3.4	24.0	x
COc1ccccc1Nc1nn2c(=O)c3ccc(C(=O)N4CCC(C)CC4)cc3nc2s1	7.7	7.4	x
O=C(Nc1ccccn1)c1cc2ccccc2o1	-9.0	17.0	8.91µM*
Cc1cnc(C(=O)OCC(=O)NC(=O)c2ccccc2)cn1	-5.5	-6.8	x
Cc1ccc(/C(N)=N/OC(=O)N2c3ccccc3Sc3ccccc32)cc1	-175.6*	8.2	x
c1ccc(Cc2ccc(OCCCNC3CCCC3)cc2)cc1	x	x	1.9%
CNC(=S)N(CCc1c(C)[nH]c2ccc(C)cc12)Cc1cccnc1	-11.9	-3.5	x
Cc1ccc(S(=O)(=O)N2C[C@@H](C)[C@]3(C2)[C@H](O)[C@H](OC(=O)Nc2cccs2)C[C@H]2C(=O)N(c4ccccc4)C(=O)[C@H]23)cc1	-7.5	-0.1	x
O=[N+]([O-])c1ccc(-c2ccc(S(=O)(=O)NCCN3CCCC3)cc2)cc1	5.9	-89.9*	2.3%
CC(C)c1ccc(NC2CCCN(C(=O)c3ccoc3)C2)cc1 (configuration not stated)	x	0.2	x
CNC(=S)N(CCc1c(C)[nH]c2ccccc12)Cc1cccnc1	-133.3*	-191.1*	x
Cc1ccc(C(=O)OC(C)C(=O)Nc2ccc(Cl)cn2)s1 (configuration not stated)	1.2	3.6	x
O=C(Nc1cnccn1)c1ccc(Cl)cc1	-0.3	-7.1	x
COC(=O)c1[nH]c2cc(OC)ccc2c1NC(=O)CCN1CCN(c2ccccc2)CC1	11.8	-44.3	-1.9%
O=C(Nc1ccc(Cl)c(Cl)c1)C1CCN(C(=O)c2ccco2)CC1	-2.0	12.8	x
COc1ccc(N(CC(O)Cn2c(C)nc3ccccc32)S(=O)(=O)c2ccccc2)cc1 (configuration not stated)	18.5	-41.8	-5.0%
CCC(=O)OCC(=O)Nc1cc(C)c(C)cc1[N+](=O)[O-]	2.6	-4.0	2.0%
COc1ccc(CN2CCC(CO)(CCOc3ccccc3)CC2)cc1C	-13.4	-124.8*	x
COc1ccc(S(=O)(=O)N2CCN(C(=O)c3cc(C)on3)CC2)cc1	6.5	-22.0	x
Cc1ccccc1Nc1oc(-c2ccccc2)nc1-c1ccccc1	x	x	-21.8%
Nc1ncnc2c1ncn2[C@@H]1O[C@H](COP(=O)(O)O)[C@@H](O)[C@H]1O	-4.7	0.3	x
COc1ccc(CNC(=O)C2(CC3CC(c4ccccc4)=NO3)CCN(C(=O)CCCCCBr)CC2)cc1 (configuration not stated)	-112.5*	-133.0*	x
CCCC[C@@H]1C[C@H]1C(NC(=O)c1ccccc1)c1ccc(-c2ccccc2)cc1 (some centres not stated)	x	x	-7.0%
O=C(CN1C(=O)c2ccccc2S1(=O)=O)c1ccc(Cl)cc1Cl	-1.4	-9.5	x
SMILES	hERG WT inh	KCNH2 3.1 inh	KinaseGlo FLuc
COc1cc(NC(=O)CCS(=O)(=O)c2ccc3c(c2)oc(=O)n3C)cc(OC)c1OC	-12.0	-0.7	x
CCCCCCOC(=O)C(C#N)c1nc2ccccc2nc1N1CCN(C)CC1 (configuration not stated)	9.4	-70.8*	0.8%
COc1ccc(NC(=O)CN2CCN(CC(=O)Nc3ccccc3OC)CC2)c(OC)c1	17.5	-30.8	x
CCCc1ccc(OCc2ccc(C(=O)N/N=C/c3cccnc3)o2)cc1	6.7	-6.3	x
COc1ccc(OC)c(CN2CCN(Cc3ccc(OC)c(OC)c3OC)CC2)c1	16.3	-5.1	x
CCCCCCCNC(=O)C1(CC2CC(c3ccc(Cl)cc3)=NO2)CCN(C(=O)Cc2ccc(F)cc2)CC1 (configuration not stated)	-8.8	-32.1	x
O=C(c1ccccc1)c1ccc(OCC(O)CNCc2ccc(F)cc2)cc1 (configuration not stated)	41.6	-28.9	x
COc1ccc(N2C(=O)CN=C2Nc2nc(C)cc(C)n2)cc1OC	-2.2	-148.5*	3.0%
Cc1cc(C)c(OCC(=O)OCC(=O)NNC(=O)c2ccccc2F)c(C)c1	-16.8	-0.2	x
CC(=O)Nc1ccc(S(=O)(=O)NCCC(=O)Nc2cccc(Cl)c2)cc1	3.0	10.0	x
CC(=O)c1sc(NC(=O)CCN2C(=O)c3ccccc3C2=O)nc1C	-12.1	30.4	x
Cc1ccccc1C(=O)Nc1ccnn1C1CCN(Cc2ccccn2)CC1	47.2	6.3	x
CS(=O)(=O)c1cccc(C(=O)OCCCC(=O)c2ccccc2)c1	-7.3	-6.7	x
CCOC(=O)c1ccc(NC(=S)N(CCCN2CCCC(C)C2)Cc2cccs2)cc1 (configuration not stated)	-89.2*	-80.5*	-0.6%
O=C(NC(CC(=O)N1CCN(c2ccc([N+](=O)[O-])cc2)CC1)c1ccccc1)c1ccccc1Cl (configuration not stated)	-117.0*	-106.8*	-3.2%
OCC1(Cc2ccccc2)CCN(C2CCN(c3ccc(F)c(F)c3)CC2)CC1	-31.2	-90.9*	-1.7%
O=C(C=Cc1cccs1)c1cccs1	-4.4	-1.1	x
CC(=O)c1ccc(Nc2ccc(-c3ccccc3C)nn2)cc1	-6.8	-10.4	-4.8%
CCOP(=O)(OCC)C(NC(=O)c1ccc(OC)cc1)c1ccccc1 (configuration not stated)	2.2	-95.8*	x
Cc1ccc(NCCC(=O)c2cccs2)cc1Cl	-2.6	-36.6	-2.7%
CCCC(=O)NC(C)c1nc(-c2ccc(C)cc2)no1 (configuration not stated)	-2.8	4.3	x
CCNc1c(NC(=O)c2ccc3c(c2)OCO3)c(=O)oc2ccccc12	-16.4	12.1	x
COc1ccc(NC(=O)CS(=O)c2cccc(Cl)c2)cc1 (configuration not stated)	0.2	-1.3	x
Cc1ccc2c(c1)cc(CN(Cc1ccc3c(c1)OCO3)C(=O)c1cnccn1)c1nnnn12	-0.3	-96.5*	-1.8%
CC(=O)Nc1cccc(NC(=O)CS(=O)(=O)c2cn(CC(=O)N3CCCC3)c3ccccc23)c1	-9.0	x	x
SMILES	hERG WT inh	KCNH2 3.1 inh	KinaseGlo FLuc
COc1ccc(CCNCc2ccc(OCc3ccccc3)cc2)cc1	7.1	u	x
COc1cc(NS(=O)(=O)c2c(C)oc3c(F)c(F)c(F)c(F)c23)cc(OC)c1OC	-78.2*	-9.2	x
O=C(NNS(=O)(=O)c1ccc([N+](=O)[O-])cc1)c1ccccc1	5.2	11.4	x
Cc1ccc(C(=O)N/C(=C\c2ccc(F)cc2)C(=O)NCc2ccncc2)cc1	-49.6	-89.6*	2.2%
O=C(c1ccc(Cl)cc1)C1CCCN(Cc2cccn2-c2ccccn2)C1 (configuration not stated)	-108.9*	-104.5*	-2.9%
O=C(CSc1nnc(COc2ccc(Cl)cc2)o1)Nc1ccc(N2CCOCC2)cc1	-10.6	3.6	x
COc1ccc(OCC(=O)NNC(=O)CCc2ccccc2)cc1	-4.7	16.5	2.2%
CCOC(=O)c1nn(-c2ccc(F)cc2)c(=O)cc1OCC(=O)N1CCN(c2ccccc2)CC1	7.4	33.0	x
O=C(NCCNC(=O)c1ccccc1Br)c1ccccc1Br	-6.1	-114.5*	x
